According to PubChem BioAssay (EPA / NIEHS):
Records with an inconclusive call do not appear. Active and inactive are the calls of the source. The calls were made as follows: active = hit-call score of the fitted dose curve at least 0.9, where 1 is the maximum; inconclusive = response in the unintended direction; inactive = score below 0.9.

biological target: Sodium channel protein type 1 subunit alpha (Rattus norvegicus) (UniProt P04774); test: NVS_IC_rNaCh_site2: NovaScreen (NVS) Ion Channel Assay for rat Sodium Channel, Site 2 (NaCh) (AID 2283322);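 also: hit means loss of radioligand binding signal relative to DMSO so AC50 marks displacement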
Protocol: NVS_IC_rNaCh_site2 is a biochemical, single-readout assay that uses extracted gene-proteins from Rat forebrain membranes in a tissue-based cell-free assay. Measurements were taken 1 hour after chemical dosing in a 48-well plate.NVS_IC_rNaCh_site2 is one of one assay component(s) measured or calculated from the NVS_IC_rNaCh_site2 assay. It is designed to make measurements of radioligand binding, a form of binding reporter, as detected with scintillation counting signals by Filter-based radiodetection technology.Data from the assay component NVS_IC_rNaCh_site2 was analyzed into 1 assay endpoint. This assay endpoint, NVS_IC_rNaCh_site2, was analyzed in the positive analysis fitting direction relative to DMSO as the negative control and baseline of activity. Using a type of binding reporter, loss-of-signal activity can be used to understand changes in the binding as they relate to the gene Scn1a. Furthermore, this assay endpoint can be referred to as a primary readout, because the performed assay has only produced 1 assay endpoint. To generalize the intended target to other relatable targets, this assay endpoint is annotated to the ion channel intended target family, where the subfamily is sodium channel.
Binding assays used specific radioligands (tritiated, iodinated) with non-radioactive competitive displacement ligands in agonist or antagonist protocols (as indicated) and various reference compounds and inhibitors to titrate specific binding to receptors and transporters. Most enzyme assays (CYPs, kinases, phosphatases, proteases, HDACs) used recombinant protein and specific substrates (fluorescence mostly, some colorimetric and radioactive) and inhibitors, followed by a biochemical separation of substrate and product. All assays for the biochemical HTS were initially run in duplicate at a single concentration (10 uM for CYP450 assays and 25 uM for all others). […] Each assay was run with positive and negative controls, and concurrent controls on every plate. The follow-up (secondary) screen tested active chemical-pairs in concentration series, as well as a few additional assays not tested in the primary screen, some selected negative inactives, and several cases re-run in the concentration series for confirmatory purposes.

Row | Structure (SMILES) | outcome | AC50
1 | CS(=O)(=O)OCCCCOS(C)(=O)=O | inactive | –
2 | COc1ccc(OC)c(N=Nc2c(O)ccc3ccccc23)c1 | inactive | –
3 | CCCCCCCCCCCCCCCC(=O)OC/C=C(C)/C=C/C=C(C)/C=C/C1=C(C)CCCC1(C)C | inactive | –
4 | CN(c1nccc(=O)[nH]1)C1CCN(c2nc3ccccc3n2Cc2ccc(F)cc2)CC1 | inactive | –
5 | CS(=O)(=O)c1ccc(C2=C(c3ccccc3)C(=O)OC2)cc1 | inactive | –
6 | COc1ccc(CCN2CCC(Nc3nc4ccccc4n3Cc3ccc(F)cc3)CC2)cc1 | – | 115 nM (active)
7 | CC(C)(C)CC(C)(C)c1ccc(OCCOCC[N+](C)(C)Cc2ccccc2)cc1 | inactive | –
8 | CCCCC(CC)COC(C)=O (configuration not stated) | inactive | –
9 | C[C@@H]1CCN(C(=O)[C@H](CCCN=C(N)N)NS(=O)(=O)c2cccc3c2NC[C@H](C)C3)[C@@H](C(=O)O)C1 | – | 894 nM (active)
10 | COCCc1ccc(OCC(O)CNC(C)C)cc1 (configuration not stated) | – | 5040 nM (active)
11 | CCC1CCCCC1 | inactive | –
12 | CC=Cc1ccc(OC)c(OC)c1 | inactive | –
